# Assay outcomes as filed in PubChem BioAssay.
# Compounds with a hit are over-represented: about 3.1% of the library has one in this group of screens.
# ASM inhibitor = inhibitors of human secretory acid sphingomyelinase; P17405; placental ASM, HMU-PC fluorogenic substrate, 60 min; Potency, µM (highest dose often 57.5 µM), for inactives: at the top dose activity change, negative = inhibition, hits mostly inhibitors; hit rate 0.006% among 340,000; AID 504937
#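 HMU-PC0 cleavage (9 uM final) by human placental ASM, 60 min at 37 °C following 10 min compound exposure at RT; stopped at pH 10, fluorescence Ex 386/Em 447 nm.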
# Tb PFK block = inhibitors of T. brucei phosphofructokinase | T. brucei PFK, ADP-Glo luminescence | Potency, µM (top dose mostly 57.5 µM), inactives show top-dose activity, negative = inhibition, hits mostly inhibitors | hit rate 0.17% among 330,000;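 further: 0% = uninhibited 1x PFK enzyme wells and -100% = no-enzyme wells; nearly all actives have a fitted effect of over 60% in size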
#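 Luminescent ADP detection (ADP-Glo, two-step: ATP depletion then ADP-to-ATP conversion for luciferase) reported PFK activity after 45 min room-temperature reaction of 1.25 nM enzyme with 0.5 mM F6P and 0.1 mM ATP at pH 8.0.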
# VDR inh = inhibitors of human vitamin D receptor; VDR-SRC2-3 peptide fluorescence polarization, 2 h; Potency, µM, without a hit: max response, negative = inhibition, most hits filed as inhibitors; hit rate 0.93% among 400,000; AID 504847; further: on the % scale 0 is the no-effect control and ±100 the full control effect
#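 Measured by FP: displacement of SRC2-3 coactivator peptide from VDR by library compounds, following a two-hour ambient incubation.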
# TDP1 inh = inhibitors of human tyrosyl-DNA phosphodiesterase TDP1. recombinant TDP1, AlphaScreen DNA substrate cleavage. Potency, µM (doses to about 130 µM), for inactives: at the highest dose activity change, negative = inhibition, usual class: inhibitors. hit rate 0.28% among 350,000; further: on the % scale 0 is the no-effect control and ±100 the full control effect; nearly all actives have a fitted effect of over 40% in size
#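 AlphaScreen read-out: signal falls as enzyme removes the 3' tyrosine-FITC from a 5'-biotinylated DNA oligo (15 nM, 5 min, RT). Enzyme was E. coli-made recombinant Tdp1 at 1 nM, exposed to compound for 15 min beforehand; beads 10 ug/ml, 10 min.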
# PLK1 PBD inh = inhibitors of human PLK1 polo-box domain binding; P53350; Plk1 PBD binding of FITC phosphopeptide, fluorescence polarization; Potency, µM, without a hit: max response, negative = inhibition, actives largely listed as inhibitors; hit rate 2.8% among 360,000; AID 720504; further: series mostly up to about 57 µM; on the % scale 0 is the no-effect control and ±100 the full control effect; nearly all actives have a fitted effect of over 65% in size
# Pin1 inhibitor = blocks the human prolyl isomerase Pin1; Q13526; Pin1 FP peptide displacement, HiFluor488, 10 min; Potency, µM (top dose mostly 115 µM), inactives show at the top dose activity, negative = inhibition, hits mostly inhibitors; hit rate 0.009% among 390,000; AID 504891; active means well fitted inhibition curve with a large enough effect in the polarisation, with a control signal flat, not every such curve was filed as active; inconclusive means small, poorly fitted or top-dose-only effect, or effect the other way, or a change in a side signal; inactive means no such curve, though single readings can be large or run the other way; the % refers to the polarisation; further: on the % scale 0 is the no-effect control and ±100 the full control effect
# Target sequence (Q13526 whole entry, looked up): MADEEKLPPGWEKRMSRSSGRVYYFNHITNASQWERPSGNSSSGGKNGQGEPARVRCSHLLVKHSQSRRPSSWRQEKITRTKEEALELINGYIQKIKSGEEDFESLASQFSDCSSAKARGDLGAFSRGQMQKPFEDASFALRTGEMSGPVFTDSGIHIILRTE
# TbPYK confirm = Trypanosoma brucei pyruvate kinase inhibition, cherry-pick confirmation; hit rate 67% among 890; recombinant TbPYK, Kinase-Glo ATP luminescence; AID 720569; shares compounds with PLK1 PBD inh; Potency, µM (series often up to 76.9 µM), without a hit: at the top dose activity change, negative = inhibition, most hits filed as inhibitors; further: on the % scale 0 is the no-effect control and ±100 the full control effect; nearly all actives have a fitted effect of over 70% in size
# TbPYK ADP-Glo = inhibits T. brucei pyruvate kinase in orthogonal ADP-Glo assay | AID 720584 | hit rate 62% among 890 | Potency, µM (top dose mostly 76.9 µM), for inactives: at the highest dose activity change, negative = inhibition, actives largely listed as inhibitors | recombinant TbPYK, ADP-Glo luminescence, 60 min | shares compounds with PLK1 PBD inh; further: on the % scale 0 is the no-effect control and ±100 the full control effect; nearly all actives have a fitted effect of over 75% in size
# * hit, by the source's call; ? = inconclusive; · = not tested or not shown. Unless noted, the call rests on the fitted dose curve; in most records, active means well fitted curve in the direction sought with a large enough effect; inconclusive means small, poorly fitted or top-dose-only effect, or another doubt; inactive means no such curve, though single readings can be large; an effect the other way counts as inactive or inconclusive. Potency means the concentration at half of the fitted maximal effect.
SMILES,ASM inhibitor,Tb PFK block,VDR inh,TDP1 inh,PLK1 PBD inh,Pin1 inhibitor,TbPYK confirm,TbPYK ADP-Glo
COc1ccc(OC)c(C2CC(=O)N3CN(c4ccccc4F)CSC3=C2C#N)c1 (stereo not drawn),1.5%,-16.4%,35.5µM*,10.5%,?,0.4%,5.01µM*,10µM*
CCOC(=O)c1ccc(N/C(=N\S(=O)(=O)c2ccccc2C)c2ccccc2)cc1,-18.2%,4.4%,15.5%,-1.0%,-6.8%,-0.2%,·,·
CCOC(=O)c1c(NS(=O)(=O)c2ccc(Br)cc2)sc2c1CCC2,1.0%,·,-27.1%,·,21.2µM*,?,35.5µM*,?
COc1ccc(CCNC(=O)c2cc(=O)c3cc(C)c(C)cc3o2)cc1OC,·,·,8.9%,2.5%,·,10.1%,·,·
CCCCOc1ccc(NC(=O)CCSc2nccn2C)cc1,-2.6%,1.8%,-1.5%,5.9%,-0.6%,-4.3%,2µM*,2.24µM*
COc1ccccc1CCNC(=O)C(=O)NCC(c1ccc2c(c1)OCO2)N1CCOCC1 (stereo not drawn),·,·,4.0%,4.4%,·,2.9%,·,·
CCC(=O)OC1C(N(C)C)CC(C)O[C@H]1O[C@H]1[C@H](C)[C@@H](O[C@H]2CC(OC)[C@@H](O)C(C)O2)[C@H](C)C(=O)O[C@@H](CC)[C@](C)(O)[C@@H](O)[C@H](C)C(=O)[C@@H](C)C[C@]1(C)O (stereo partly drawn),·,·,4.5%,·,·,·,·,·
N#CC1=C2SCN(c3ccccc3)CN2C(=O)CC1c1ccccc1Cl (stereo not drawn),-6.4%,-2.9%,28.2µM*,10.5%,26.7µM*,-5.6%,7.94µM*,5.62µM*
NNC(=O)C(C(=O)OCc1ccccc1)c1ccccc1 (stereo not drawn),·,·,·,1.3%,·,-1.0%,·,·
CCOC(=O)C1C(=O)CC(C)(O)C(C(=O)OCC)C1c1ccc(Br)o1 (stereo not drawn),0.2%,3.6%,-0.2%,0.0%,-6.8%,-2.7%,?,-26.3%
CCc1c(C)sc2c1CCN(Cc1ccc(F)cc1)C2c1ccccc1 (stereo not drawn),·,·,13.9%,3.8%,·,?,·,·
O=S(=O)(Nc1cc(Sc2cccc3cccnc23)c(O)c2ccccc12)c1ccc(F)cc1,-14.5%,-2.0%,22.4µM*,8.0%,1.5µM*,?,1.41µM*,2.24µM*
CCOC(=O)C1(Cc2cccc(Cl)c2)CCCN(C(=O)c2ccoc2C)C1 (stereo not drawn),3.0%,0.0%,-11.4%,1.8%,-23.0%,-1.2%,·,·
Clc1ccc(CSc2nccn2Cc2ccccc2)cc1,-2.1%,-4.8%,1.9%,3.8%,-2.5%,2.4%,1.26µM*,1.12µM*
Cc1ccc2oc(C(=O)N(C)Cc3ccc(C)o3)c(C)c2c1,-2.9%,-15.0%,?,7.9%,?,1.8%,15.8µM*,28.2µM*
COc1ccc(OC)c(C2CC(=O)N3CN(c4cccc(Cl)c4)CSC3=C2C#N)c1 (stereo not drawn),2.7%,-29.4%,50.1µM*,8.6%,-8.2%,-0.4%,?,39.8µM*
Clc1cccc(Cc2c(-c3ccco3)nc3ccc(Cl)cn23)c1,·,·,·,·,11.9µM*,·,11.2µM*,12.6µM*
CC(=O)N1CCc2c(sc3c2c(=O)n(-c2ccccc2)c(=O)n3Cc2cccc(C(F)(F)F)c2)C1,·,·,-14.2%,4.9%,·,9.3%,·,·
COc1ccc(C(=O)Oc2cc(-c3ccc(OC)c(OC)c3)cc(=O)c3c(C)oc(C)c23)cc1,·,·,11.6%,8.6%,·,?,·,·
COC(=O)c1ccc2nc(-c3ccco3)c(Cc3cccc(F)c3)n2c1,·,·,·,·,?,·,11.2µM*,7.94µM*
COc1ccc(N(CC(=O)NCCSC(C)(C)C)S(C)(=O)=O)c(OC)c1,-0.2%,-1.4%,-5.6%,-2.3%,-10.7%,-7.0%,17.8µM*,?
